Tests used:
Assay type in all cases: functional
[1] = target: Solute carrier family 2, facilitated glucose transporter member 1 (Homo sapiens) (UniProt P11166); experiment: ST_JUDE_LEISH: Cytotoxicity at 2uM final concentration against transgenic Leishmania Mexicana promastigotes LmGLUT1 that are glucose transport deficient and complemented with the human glucose transporter GLUT1. Activity is measured by DNA content using SYBR green in vitro
[2] = target: Hexose transporter 1 (Plasmodium falciparum) (UniProt O97467); experiment: ST_JUDE_LEISH: Cytotoxicity at 2uM final concentration against transgenic Leishmania Mexicana promastigotes LmPfHT that are glucose transport deficient and complemented with the Plasmodium falciparum hexose transporter. Activity is measured by DNA content using SYBR green in vitro
[3] = target: Glucose transporter (Leishmania mexicana) (UniProt O61059); experiment: ST_JUDE_LEISH: Cytotoxicity at 2uM final concentration against transgenic Leishmania Mexicana promastigotes LmGT2 that are glucose transport deficient and complemented with the L. Mexicana glucose transporter 2. Activity is measured by DNA content using SYBR green in vitro

Chain of Solute carrier family 2, facilitated glucose transporter member 1 (Homo sapiens) (P11166 whole entry): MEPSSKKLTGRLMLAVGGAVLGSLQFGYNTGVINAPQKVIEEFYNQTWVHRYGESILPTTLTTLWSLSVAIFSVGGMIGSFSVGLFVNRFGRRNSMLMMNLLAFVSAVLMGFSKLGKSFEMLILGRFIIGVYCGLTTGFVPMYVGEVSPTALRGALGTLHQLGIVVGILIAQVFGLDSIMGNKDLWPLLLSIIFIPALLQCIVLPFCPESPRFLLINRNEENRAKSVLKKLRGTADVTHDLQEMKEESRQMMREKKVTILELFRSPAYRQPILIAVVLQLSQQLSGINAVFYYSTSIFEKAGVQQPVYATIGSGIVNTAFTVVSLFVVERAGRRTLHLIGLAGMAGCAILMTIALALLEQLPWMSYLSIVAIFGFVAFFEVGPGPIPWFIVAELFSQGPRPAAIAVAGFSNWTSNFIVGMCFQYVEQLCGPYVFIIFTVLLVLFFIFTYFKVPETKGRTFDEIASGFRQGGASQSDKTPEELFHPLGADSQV

SMILES	inhibition [1] [%]	inhibition [2] [%]	inhibition [3] [%]
CCOc1cc(C2C(C(=O)OC(C)C)=C(C)NC3=C2C(=O)CC(c2ccc(Cl)cc2)C3)ccc1OC(C)=O (centres undefined)	6.58	6.64	6.55
CNC(=O)c1ccc(/C=C/C(=O)N2CCc3ccc(-c4ccccc4)cc3C2c2cccc(C(F)(F)F)c2)cc1 (centres undefined)	2.29	-0.01	0.99
COc1cc(OC)nc(C(Sc2ccc(NC(=O)c3cccs3)cc2)c2ccccc2)n1 (centres undefined)	6.79	4.81	0.29
